Seven compounds from PubChem BioAssay (NCATS) can be followed below.

A short description of test [1]: qHTS assay to identify small molecules that stimulate interleukin-8 (IL-8) secretion (AID 651758; active = well fitted activation curve with a large enough effect in the signal ratio; the % refers to the signal ratio; note: potency is the fitted concentration of half-maximal effect; for activation: 0% is about no effect). In short, it runs like this: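 THP-1 cells (2000/well) exposed to compound 16 h at 37 C; secreted IL-8 then detected by HTRF with cryptate- and XL665-labelled anti-IL-8 antibody pair after 1-3 h at room temperature.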
Background: qHTS replaces the single test concentration by a dilution series.

Test [2] in a line: qHTS assay for environmental chemicals that activate the Aryl hydrocarbon Receptor (AhR) signaling pathway (AID 651777). Note: % of control where 0% means no effect; nearly all actives have a fitted effect of over 15% in size. The conditions noted are these: 1A2-DRE human hepatoma cells, luciferase, 24 h; activation: hits give high values. Put shortly: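 Measured luciferase activity, read 30 min after One-Glo addition at room temperature, from human hepatoma cells bearing a dioxin response element–CYP1A2 promoter reporter and exposed to compound for 24 hr at 37 C.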

In test [3] the target is Peroxisome proliferator-activated receptor alpha (Homo sapiens) (UniProt Q07869). Description: qHTS assay for small molecule agonists of the peroxisome proliferator-activated receptor alpha (PPARalpha) signaling pathway (AID 651778). Note: % of control where 0% means no effect. The settings on record: PathHunter PPARalpha complementation, chemiluminescence, 6 h; hits give high values. Put shortly:
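Enzyme-fragment complementation assay in which ligand-bound PPARalpha translocates and forms an active enzyme that generates chemiluminescence. Cells were plated overnight, exposed to compound for 6 hr at 37 C, and then given detection reagent for 60 min at room temperature.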

Test [4] concerns the target Nuclear receptor ROR-gamma (Homo sapiens) (UniProt P51449). Briefly: qHTS assay for small molecule antagonists of the retinoid-related orphan receptor gamma (ROR-gamma) signaling pathway (AID 651802). Note: nearly all actives have a fitted effect of over 60% in size. Note: potency is the fitted concentration of half-maximal effect. In short, it runs like this:
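CHO cells with TET-inducible ROR-gamma and RORE-luciferase reporter, dosed then doxycycline-induced. After 16 h at 37C, One-Glo luminescence read; decreased signal indicates antagonism.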

Test [5] addresses Arylsulfatase A (Homo sapiens) (UniProt P15289). Briefly: qHTS screen for enhancers of Arylsulfatase A (ASA1): LOPAC Validation Assay (AID 720538). Note: potency is the fitted concentration of half-maximal effect. In short, it runs like this: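 First, ASA-I179S fibroblasts from an MLD patient adhered for 6 hrs. Next, compounds were added for 48h. Then pNCS substrate (0.5mM final) with lysis buffer reacted 14h at room temperature before NaOH stop and fluorescence measurement.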

A short description of test [6]: qHTS for compounds that reverse cellular toxicity of Amyloid beta (A-beta) peptide in yeast: LOPAC Validation Assay (AID 720559).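 Note: plate controls were DMSO for no effect and equimolar ferric chloride plus clioquinol rescue for full effect.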 In short, it runs like this:
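Activity is expressed relative to DMSO and an equimolar ferric chloride/clioquinol mix. Compounds were pinned into medium with A-beta-expressing yeast, grown 48 hr at 30 C, then read by absorbance at 600 nm.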

Test [7] in a line: qHTS for Activators of Parkin Expression: LOPAC Validation Assay (FLuc Reporter) (AID 720573;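 note: 0% = DMSO and 100% = positive control compounds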). In short, it runs like this:
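A neuronal cell line harbouring FLuc and NLuc reporters behind the Parkin promoter was exposed to compounds for 24 h. Firefly luciferase signal, measured after 10 min with detection reagent, was scaled to DMSO and positive-control wells.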

The nature of test [8]: qHTS assay for small molecule agonists of the antioxidant response element (ARE) signaling pathway measured by Nrf2-dependant transcriptional activity (AID 720636; active = well fitted curve in the direction sought with a large enough effect in the repeat runs; an effect the other way counts as inactive or inconclusive;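 note: HepG2 cells with an ARE-driven luciferase reporter; % of control where 0% means no effect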). Put shortly:
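In HepG2 cells engineered with an Nrf2-responsive luciferase gene, ARE induction was quantified as luminescence after 16 hr compound treatment at 37 C.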

A short description of test [9]: qHTS assay for small molecule antagonists of the retinoid-related orphan receptor gamma (ROR-gamma) signaling pathway - cell viability counter screen (AID 720652; active = well fitted curve in the direction sought with a large enough effect in the repeat runs; an effect the other way counts as inactive or inconclusive;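 note: series mostly up to about 92 µM; compound exposure lasted 16 hr before ATP read; % is set by controls: 0 for no effect and ±100 for the full control effect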). In short, it runs like this: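 CHO cells carrying TET-inducible ROR and RORE-luciferase reporter, plated 5 hr, then dosed with compound plus doxycycline. After 16 hr at 37 C, viability read as intracellular ATP by CellTiter-Glo luminescence.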

Test [10] is described as follows: qHTS assay for small molecule agonists of the antioxidant response element (ARE) signaling pathway measured by Nrf2-dependant transcriptional activity - cell viability counter screen (AID 720653; active = well fitted curve in the direction sought with a large enough effect in the repeat runs; an effect the other way counts as inactive or inconclusive; note: % is set by controls: 0 for no effect and ±100 for the full control effect). The conditions noted are these: ARE-bla HepG2 viability, CellTiter-Glo ATP luminescence, 16 h; max response: hits give low values. In short, it runs like this: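 ARE-bla HepG2 cells treated with compounds for 16 h at 37C; this counter screen measures viability as intracellular ATP by CellTiter-Glo luminescence after 30 min at room temperature.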

The target in test [11] is T1, Hexokinase-4 (Homo sapiens) + Glucokinase regulatory protein (Homo sapiens) (UniProt P35557+Q14397). Description: qHTS assay for inhibitors of recombinant human GCK-GKRP interaction: Diaphorase-coupled assay (AID 743205). Put shortly:
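Inhibitors of the GCK–GKRP complex relieve GKRP suppression of GCK, detected through a G6PDH–diaphorase cascade reducing resazurin. Human GST-GCK and FLAG-GKRP are used at 10 nM with 5 mM glucose and 0.4 mM ATP.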

The target of test [12] is T1, Hexokinase-4 (Homo sapiens) + Glucokinase regulatory protein (Homo sapiens). Description: qHTS assay for inhibitors of recombinant human GCK-GKRP interaction: ADP-Glo assay (AID 743206).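 Note: plate controls were DMSO plus enzyme for no effect and no enzyme for full effect.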 In short, it runs like this:
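GST-GCK and FLAG-GKRP (15 nM each in the dispensed mix, with 2 uM S6P) react with 0.4 mM ATP and 5 mM glucose (final) in Hepes pH 7.6 for 60 min at room temperature. ADP is measured by ADP-Glo luminescence.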

Test [13] shares this target. Briefly: qHTS assay for inhibitors of recombinant human GCK-GKRP interaction: HTRF assay (AID 743207).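 Note: 0% = DMSO with GCK present and -100% = DMSO wells lacking GCK.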 Put shortly: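 Steps: dispense GCK–GKRP complex (5 nM each, GST- and FLAG-tagged) with 2 uM S6P; pin in compounds; add XL665/Eu-cryptate-labelled antibodies; incubate 60 min at room temperature; read time-resolved FRET at 665 and 615 nm.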
Test [14] in a line: qHTS Assay for Identifying Gametocytocidal Compounds (AID 743244).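 Note: % is set by controls: 0 for no effect and ±100 for the full control effect; actives lower the fluorescent signal which means gametocytes are killed.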 The settings on record: P. falciparum 3D7 stage III-V gametocytes, alamarBlue, 72 h; max response: hits give low values. Put shortly:
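Viability read-out was resazurin reduction (alamarBlue, 24 h) measured at Ex 525/Em 598 nm. Beforehand, late-stage (III-V) 3D7 P. falciparum gametocytes at 20,000 cells/well were incubated with compound 72 h at 37C under 5% CO2.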

A short description of test [15]: qHTS assay for small molecule disruptors of the mitochondrial membrane potential - 1 hr assay (AID 651754; calls by dose curve; note: % is set by controls: 0 for no effect and ±100 for the full control effect; nearly all actives have a fitted effect of over 35% in size). In short, it runs like this: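 HepG2 cells, attached overnight, were exposed to compound for 1 hr at 37C, then stained 30 min with a potentiometric dye. Ratio of red aggregate (590nm) to green monomer (535nm) fluorescence reports membrane potential; collapse shifts signal toward green.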

Test [16] can be described thus: qHTS assay for small molecule disruptors of the mitochondrial membrane potential - 5 hr assay (AID 651755; calls by dose curve; note: % is set by controls: 0 for no effect and ±100 for the full control effect; nearly all actives have a fitted effect of over 40% in size). In short, it runs like this:
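HepG2 cells (2,000/well), attached overnight, exposed to compound 5 hr at 37C, then Mito-MPS dye 30 min. Fluorescence read for monomers (490/535 nm) and aggregates (540/590 nm).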

Test [17] deals with Tumor necrosis factor (Homo sapiens) (UniProt P01375). Description: qHTS assay to identify small molecules that stimulate Tumor Necrosis Factor-alpha (TNF-alpha) secretion (AID 651757; active = well fitted curve in the direction sought with a large enough effect in the signal ratio; the % refers to the signal ratio; note: 0% is about no effect). Put shortly:
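THP-1 cells (3000/well) exposed to compounds 17 hrs at 37 C. Secreted TNF-alpha detected by HTRF with cryptate- and XL665-labeled anti-TNF-alpha antibodies after 3 hr at room temperature.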

Test [18] concerns the target Tyrosine-protein kinase Yes (Homo sapiens) (UniProt P07947). Description: qHTS for small molecule inhibitors of Yes1 kinase: Primary Screen (AID 686947).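 Note: plate controls were DMSO with enzyme for no effect and no-enzyme DMSO wells for full effect; nearly all actives have a fitted effect of over 60% in size.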 Put shortly: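 Yes1 (4 nM) preincubated 20 min with compound, then 60 min room-temperature reaction with 0.1 mM ATP and 0.3 mg/mL poly(E4Y) in pH 7.5 Tris, 10 mM MgCl2. ADP measured by ADP-Glo luminescence, normalised to enzyme/no-enzyme controls.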

Test [19] can be described thus: qHTS for small molecule inhibitors of Yes1 kinase: Counter Assay (AID 686950).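 Note: no kinase present so only ADP-Glo detection of a fixed ADP amount is tested; luminescence from ADP-Glo reporting ADP in a fixed ATP and ADP mixture; series mostly up to about 77 µM; 0% = DMSO wells with ATP plus ADP and -100% = ATP-only wells without ADP.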 In short, it runs like this: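 Enzyme-free detection counter-screen: compounds preincubated 20 min in buffer, then 0.08 mM ATP plus 0.02 mM ADP added for 60 min at room temperature; ADP-Glo luminescence. Buffer 50 mM Tris pH 7.5, 10 mM MgCl2, 150 mM NaCl; normalized to ATP+ADP and ATP-only controls.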

Test [20] is described as follows: qHTS for Activators of Parkin Expression: LOPAC Validation Assay (NLuc Reporter) (AID 720572;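 note: 0% = DMSO and 100% = positive control compound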). In short, it runs like this: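 Neuronal cells with a Parkin promoter-driven FLuc/NLuc coincidence reporter were treated 24 h at 37 C in 7-point dose response (LOPAC). NLuc luminescence read after FLuc; signals normalized to DMSO and positive control (100%).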

The structures appear in SMILES notation. Several values for one entry are separate records, joined by “and”; a condition that tells them apart may be missing. Equal entries are not always repeated. Unmarked numbers belong to inactive results. Results filed as inconclusive are left out. Activity calls are given as the source filed them. Unless noted, calls come from the whole dose curve; as a rule, active = well fitted curve in the direction sought with a large enough effect; inconclusive = small, poorly fitted or top-dose-only effect, or another doubt; inactive = no such curve, though single readings can be large; an effect the other way counts as inactive or inconclusive.

Sequence of Peroxisome proliferator-activated receptor alpha (Homo sapiens) (Q07869 whole entry, looked up, the tested form may be a part): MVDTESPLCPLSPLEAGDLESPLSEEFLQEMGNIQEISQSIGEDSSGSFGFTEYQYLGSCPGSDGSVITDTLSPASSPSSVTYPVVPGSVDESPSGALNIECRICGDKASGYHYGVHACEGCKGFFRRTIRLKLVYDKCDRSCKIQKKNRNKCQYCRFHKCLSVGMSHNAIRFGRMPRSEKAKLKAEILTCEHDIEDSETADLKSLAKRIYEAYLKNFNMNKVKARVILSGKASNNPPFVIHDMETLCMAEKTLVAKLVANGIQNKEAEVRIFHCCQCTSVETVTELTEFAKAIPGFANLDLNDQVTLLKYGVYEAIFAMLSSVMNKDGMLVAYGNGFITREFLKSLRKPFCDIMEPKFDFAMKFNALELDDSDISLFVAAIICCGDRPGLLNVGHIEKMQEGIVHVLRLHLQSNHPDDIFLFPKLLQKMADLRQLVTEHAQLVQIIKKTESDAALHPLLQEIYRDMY
Sequence of Tumor necrosis factor (Homo sapiens) (P01375 whole entry, looked up): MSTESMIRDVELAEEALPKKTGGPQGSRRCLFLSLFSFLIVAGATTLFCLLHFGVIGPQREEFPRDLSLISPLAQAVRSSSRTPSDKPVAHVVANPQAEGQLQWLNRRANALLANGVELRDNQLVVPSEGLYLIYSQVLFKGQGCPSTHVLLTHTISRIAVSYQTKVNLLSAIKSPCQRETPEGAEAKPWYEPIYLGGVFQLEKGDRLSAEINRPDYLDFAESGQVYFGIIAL
T1 sequence (P35557 whole entry, looked up): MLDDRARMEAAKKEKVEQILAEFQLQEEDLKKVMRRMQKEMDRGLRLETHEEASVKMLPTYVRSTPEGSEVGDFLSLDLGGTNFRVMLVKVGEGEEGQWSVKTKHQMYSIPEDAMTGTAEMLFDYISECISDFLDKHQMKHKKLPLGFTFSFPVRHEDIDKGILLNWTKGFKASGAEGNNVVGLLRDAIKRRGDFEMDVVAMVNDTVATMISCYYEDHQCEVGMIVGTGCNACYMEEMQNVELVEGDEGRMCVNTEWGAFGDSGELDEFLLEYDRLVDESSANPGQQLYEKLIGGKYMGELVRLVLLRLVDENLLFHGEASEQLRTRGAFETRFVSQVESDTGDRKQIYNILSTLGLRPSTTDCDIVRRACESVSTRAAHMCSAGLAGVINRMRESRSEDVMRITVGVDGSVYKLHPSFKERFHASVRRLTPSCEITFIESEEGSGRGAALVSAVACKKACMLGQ
T1 sequence (Q14397 whole entry, looked up): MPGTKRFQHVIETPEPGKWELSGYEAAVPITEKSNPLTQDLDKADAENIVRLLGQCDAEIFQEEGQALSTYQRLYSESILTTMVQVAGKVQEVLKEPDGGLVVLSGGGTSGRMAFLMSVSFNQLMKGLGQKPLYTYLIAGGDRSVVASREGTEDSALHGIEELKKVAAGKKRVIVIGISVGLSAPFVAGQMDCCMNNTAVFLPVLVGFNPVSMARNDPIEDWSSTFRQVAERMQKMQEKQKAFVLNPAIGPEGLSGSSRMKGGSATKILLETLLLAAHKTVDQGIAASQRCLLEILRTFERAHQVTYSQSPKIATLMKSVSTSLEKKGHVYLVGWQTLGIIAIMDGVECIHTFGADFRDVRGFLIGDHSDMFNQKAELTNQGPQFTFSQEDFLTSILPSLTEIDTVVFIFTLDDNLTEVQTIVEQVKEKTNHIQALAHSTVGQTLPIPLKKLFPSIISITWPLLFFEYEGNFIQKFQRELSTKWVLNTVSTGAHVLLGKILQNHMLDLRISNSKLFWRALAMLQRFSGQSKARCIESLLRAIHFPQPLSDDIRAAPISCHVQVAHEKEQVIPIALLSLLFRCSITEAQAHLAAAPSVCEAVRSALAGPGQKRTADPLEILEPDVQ
Sequence of Arylsulfatase A (Homo sapiens) (P15289 whole entry, looked up): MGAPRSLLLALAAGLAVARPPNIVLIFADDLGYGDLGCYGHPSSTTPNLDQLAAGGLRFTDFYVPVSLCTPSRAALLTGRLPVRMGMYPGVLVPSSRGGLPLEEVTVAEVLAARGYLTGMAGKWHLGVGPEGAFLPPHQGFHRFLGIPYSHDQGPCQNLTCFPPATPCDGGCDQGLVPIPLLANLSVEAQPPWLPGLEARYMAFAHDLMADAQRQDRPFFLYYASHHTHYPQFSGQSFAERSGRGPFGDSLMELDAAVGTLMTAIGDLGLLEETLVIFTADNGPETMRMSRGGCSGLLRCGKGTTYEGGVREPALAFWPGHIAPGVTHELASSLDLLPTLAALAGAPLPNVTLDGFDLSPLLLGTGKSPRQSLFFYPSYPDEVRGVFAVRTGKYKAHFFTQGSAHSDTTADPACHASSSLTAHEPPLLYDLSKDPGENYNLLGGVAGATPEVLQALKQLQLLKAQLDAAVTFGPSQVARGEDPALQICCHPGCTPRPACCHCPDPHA
Sequence of Nuclear receptor ROR-gamma (Homo sapiens) (P51449 whole entry, looked up): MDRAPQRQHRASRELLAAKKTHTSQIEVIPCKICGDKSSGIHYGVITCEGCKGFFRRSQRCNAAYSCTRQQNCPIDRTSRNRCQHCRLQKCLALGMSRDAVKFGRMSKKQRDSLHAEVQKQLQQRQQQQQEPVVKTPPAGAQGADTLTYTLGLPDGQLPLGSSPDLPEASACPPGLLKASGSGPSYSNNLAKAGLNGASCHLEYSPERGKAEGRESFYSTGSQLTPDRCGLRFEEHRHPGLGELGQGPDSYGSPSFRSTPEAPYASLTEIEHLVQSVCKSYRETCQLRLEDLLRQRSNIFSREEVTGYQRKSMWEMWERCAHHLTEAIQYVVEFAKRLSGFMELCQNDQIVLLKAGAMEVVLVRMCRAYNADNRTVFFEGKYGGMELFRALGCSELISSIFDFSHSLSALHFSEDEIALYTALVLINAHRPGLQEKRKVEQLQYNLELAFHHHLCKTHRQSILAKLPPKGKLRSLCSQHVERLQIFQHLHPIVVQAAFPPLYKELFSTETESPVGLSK
Sequence of Tyrosine-protein kinase Yes (Homo sapiens) (P07947 whole entry, looked up): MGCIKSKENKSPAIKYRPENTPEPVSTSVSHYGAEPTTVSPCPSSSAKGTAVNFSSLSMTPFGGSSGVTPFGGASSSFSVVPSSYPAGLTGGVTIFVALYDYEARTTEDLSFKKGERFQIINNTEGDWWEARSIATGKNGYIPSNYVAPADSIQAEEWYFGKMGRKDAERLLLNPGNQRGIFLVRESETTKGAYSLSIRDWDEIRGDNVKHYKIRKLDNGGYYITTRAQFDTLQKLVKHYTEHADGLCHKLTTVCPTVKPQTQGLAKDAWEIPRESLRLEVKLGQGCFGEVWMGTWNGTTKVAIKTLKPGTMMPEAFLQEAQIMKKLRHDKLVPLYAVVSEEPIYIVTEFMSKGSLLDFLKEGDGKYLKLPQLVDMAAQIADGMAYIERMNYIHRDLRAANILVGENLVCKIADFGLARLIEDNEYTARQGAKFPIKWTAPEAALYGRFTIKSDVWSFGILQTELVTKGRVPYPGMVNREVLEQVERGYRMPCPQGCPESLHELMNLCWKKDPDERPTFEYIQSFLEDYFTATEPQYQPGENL

For `COc1ccc(CN(CCN(C)C)c2ccccn2)cc1`, the Potency entry in test [1], in test [4], in test [5] and in test [13] was “inactive” each time. For the same compound, the activation in test [2] was 3.63%. The max response in [3] was -5.33%; in test [10] it was -3.41%; in test [14] it was -1.15% and 9.8%. Also, the compound was classed as inactive in test [6], in test [7], in test [8], in [9], in test [11] and in [12].
As to `Nc1ncn([C@@H]2O[C@H](CO)[C@@H](O)[C@H]2O)c(=O)n1`, the Potency entry in test [15], in [16], in [18] and in test [13] was “inactive” throughout. The call in [17], in [19], in test [6], in test [7], in [8] and in test [11] was inactive. For the same compound, in test [12], the result was inactive. Further, the activation in test [2] was 5.55% and 8.87%. Besides, the max response in test [3] is -2.48% and -2.55%; in [10], -13.9% and 0.747%; in [14] it was -3.69% and 12.2%. Also, in test [4], the Potency was 3.35 µM (active).
`CCCCOCCOCCOCc1cc2c(cc1CCC)OCO2`: the Potency entry in test [15] and in [16] was “inactive” each time. Also, the compound was called inactive in test [17], in test [8] and in test [9]. Further, in test [2], the activation was 5.54% and 1.27%. The max response in test [3] is -0.481% and -4.29%; in test [10], -10.7% and -4.66%; in [14], 3.05%.
Consider `O=c1[nH]c(=O)n([C@H]2C[C@H](O)[C@@H](CO)O2)cc1Br`, for which the result in test [17], in test [6], in [7], in [8], in [9] and in test [11] was inactive. Further, the outcome in test [12] was inactive. The Potency in test [1] is 53.1 µM (active). Moreover, the activation in [2] is 0.877%. Moreover, the max response in [3] is -2.48%; in test [10] it was -13.7%; in [14] it was 2.92% and 14.4%. The Potency result in test [20] and in test [13] was “inactive” throughout.
Regarding `CC(C)(Oc1ccc(CCNC(=O)c2ccc(Cl)cc2)cc1)C(=O)O`, the activation in test [2] was -0.0115%. Besides, the values for the max response in [3] and in [10] were 9.62% and -11.9%, respectively. The Potency result in test [5], in test [20] and in test [13] was “inactive” throughout. In addition, the compound was called inactive in [6], in [7], in [8], in test [11] and in test [12].
In the case of `CNCCCN1c2ccccc2CCc2ccccc21`, in test [5], the Potency was 21.3 µM (active). Besides, the result in [6] and in test [7] was inactive. Further, the Potency result in [20] was “inactive”.
Consider `COc1cc(Cc2cnc(N)nc2N)cc(OC)c1OC`, for which the Potency entry in [15], in test [16], in test [5] and in test [20] was “inactive” throughout. The result in test [17], in test [6], in [8] and in test [9] was inactive. Also, the activation in test [2] was -1.14%. Moreover, the max response in test [3] was -3.22%; in test [10] it was 0.934%; in [14], 1.83% and 3.42%.
